Sfp PPTase inh – Sfp phosphopantetheinyl transferase inhibition. Q9F4F7. Biochemical Sfp PPTase activity, qHTS. Potency, µM, most hits filed as inhibitors. 310,000 compounds, 3.5% hits. AID 1490;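 also: the enzyme is Sfp with the accession as filed and its product quenches rhodamine fluorescence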
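Buffer: 50 mM Hepes-Na pH 7.6, 10 mM MgCl2, 0.01% Nonidet P-40, 0.01% BSA. Enzyme 15 nM, pre-exposed to compound 15 min; substrates then added and fluorescence change tracked over 30 min.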
Tau fluor counter – counter-screen for tau fibril formation inhibitors; tau K18 P301L Alexa594 fluorescence, heparin fibrillization; Potency, µM (titrated, usually from 57.7 µM); 280,000 compounds, 0.93% hits; also: nearly all actives have a fitted effect of over 55% in size
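Human K18 P301L tau (15 uM unlabeled plus 0.24 uM Alexa 594-labeled, final) in 100 mM sodium acetate pH 7 was mixed with compound and 20 uM heparin and incubated 6 hr at 37 C.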
Tau fibril FP – blocks human tau fibril formation measured by polarization; 280,000 compounds, 0.39% hits; P10636; K18 P301L tau heparin fibrillization, Alexa594 FP, 6 h; Potency, µM (top dose mostly 57.7 µM), most hits filed as inhibitors; also: nearly all actives have a fitted effect of over 55% in size
Target sequence (P10636 561-689 P618L limits assumed): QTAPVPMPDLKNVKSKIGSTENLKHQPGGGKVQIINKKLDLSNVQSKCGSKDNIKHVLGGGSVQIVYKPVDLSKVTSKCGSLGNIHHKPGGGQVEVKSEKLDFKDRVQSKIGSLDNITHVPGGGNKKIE
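FP of Alexa 594-tau after heparin (20 uM) induction. Substrate: human K18 P301L, 15 uM unlabeled, 0.24 uM labeled. Buffer 100 mM sodium acetate pH 7. 6 hr, 37 C.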
KDM4E inh – inhibitors of human JMJD2E histone demethylase; B2RXH2; JMJD2E catalytic domain, FDH-coupled NADH fluorescence (FDH is formaldehyde dehydrogenase); Potency, µM (titrated, usually from 57.1 µM), actives largely listed as inhibitors; 230,000 compounds, 1.6% hits; AID 2147; active = well fitted inhibition curve with a large enough effect, not every such curve was filed as active; inconclusive = small, poorly fitted or top-dose-only effect, or another doubt; inactive = no such curve, though single readings can be large or run the other way; also: nearly all actives have a fitted effect of over 50% in size
Target sequence (B2RXH2 1-337 limits assumed): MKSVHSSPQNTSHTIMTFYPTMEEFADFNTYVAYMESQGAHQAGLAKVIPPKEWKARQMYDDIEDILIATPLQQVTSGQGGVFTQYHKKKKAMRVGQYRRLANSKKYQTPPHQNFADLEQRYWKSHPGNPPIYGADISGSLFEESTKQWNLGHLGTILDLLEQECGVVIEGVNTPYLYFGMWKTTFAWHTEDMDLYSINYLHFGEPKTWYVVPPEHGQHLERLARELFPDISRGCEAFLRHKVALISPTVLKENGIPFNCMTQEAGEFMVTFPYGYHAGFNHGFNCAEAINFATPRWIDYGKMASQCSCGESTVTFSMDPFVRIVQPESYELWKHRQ
Tau ThT inhib – blocks human tau fibril formation measured by thioflavin T; Potency, µM (doses to about 57.4 µM), most hits filed as inhibitors; P10636; recombinant tau K18 P301L (four-repeat tau fragment), heparin-induced fibrillization, ThT fluorescence; 270,000 compounds, 2.1% hits; AID 1460; also: nearly all actives have a fitted effect of over 55% in size
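K18 P301L tau (15 uM + 0.24 uM Alexa 594-tagged), heparin 20 uM, NaOAc pH 7, 6 h 37 C; ThT 30 uM, 1 h RT, ex 450/em 510 nm.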
FBPA coupling cs – inhibits coupling enzyme system, counter-screen for aldolase hits | coupling enzyme system counterscreen, AmpLite Red fluorescence | 290,000 compounds, 0.67% hits | activity change, negative = inhibition, % at 58.2 µM, hits read low; in the data active = activity change below about -30%
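Counterscreen of the coupled detection system alone, without aldolase: glyceraldehyde-3-phosphate coupling enzymes plus AmpLite Red readout. Compounds at 57.5 uM final, 10 min RT preincubation, 20 min RT reaction, fluorescence 525/598 nm.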
A number is an active result; n = inactive; u = inconclusive; x = no result given; ! = repeats disagree; [ ] = dose if it differs, or a comment. Shown are actives, neighbours in structure and some others; about 5.3% of the full set was active somewhere. Unless noted, calls follow the shape of the dose curve; as a rule, active = well fitted curve in the direction sought with a large enough effect; inconclusive = small, poorly fitted or top-dose-only effect, or another doubt; inactive = no such curve, though single readings can be large; an effect the other way counts as inactive or inconclusive.

SMILES	Sfp PPTase inh	Tau fluor counter	Tau fibril FP	KDM4E inh	Tau ThT inhib	FBPA coupling cs
O=C(O)C1(C(=O)O)CCC1.[NH2-].[NH2-].[Pt+2]	6.3µM	x	x	x	x	n
CCC(C)(C)n1nnnc1C(c1cc2cccc(C)c2[nH]c1=O)N1CCN(C(=O)c2ccco2)CC1 (centres undefined)	79µM	n	n	u	u	n
COc1cccc(NC(=O)CSc2cc(C)[nH]c(=O)n2)c1	x	n	u	x	n	x
N#CCCn1c(=O)c(-c2cccs2)nc2cnc(OCc3ccccc3)nc21	n	x	x	x	x	n
Cc1nc(N)c(C#N)c(-c2ccc3c(c2)OCO3)c1C	n	x	x	x	x	n
Fc1ccc(Nc2ncncc2-c2ccoc2)cc1	n	x	x	x	x	n
Cc1cccc(C(=O)Nc2ccc(C(=O)OCc3cc(=O)n4c(C)csc4n3)cc2)c1	x	n	u	x	n	x
O=C(Nc1nnc(SCc2c(Cl)cccc2Cl)s1)c1ccc2ncsc2c1	n	n	n	n	n	n
CCCCNC(=O)c1cc(-c2ccc(OC)cc2)nc2n[nH]c(-c3cccc([N+](=O)[O-])c3)c12	x	n	n	x	n	x
CCc1cccc2cc3c(N)c(C(=O)Nc4ccc(S(=O)(=O)N5CCCC5)cc4)sc3nc12	n	u	u	n	5.6µM	n
Cc1[nH]c2ccccc2c1/C=N/n1cnnc1	n	n	n	n	n	n
Nc1c(Cl)ncnc1N/N=C/c1ccccn1	n	n	n	20µM	u	n
O=C(NCc1ccccc1)[C@@H]1C[C@H]1[C@@H](NP(=O)(c1ccccc1)c1ccccc1)c1ccccc1	n	n	n	n	n	n
O=C(CSc1ncnc2c1oc1ccccc12)c1cccs1	n	n	n	n	n	n
COc1ccc2[nH]c(C)cc(=O)c2c1	n	n	n	n	n	n
CCOC(=O)c1sc(N)nc1C(C)C	45µM	n	n	n	n	n
O=C(O)CCc1n[nH]c(=S)[nH]c1=O	56µM	n	n	n	n	n
O=C(/C=C/c1cccs1)Nc1ccc(N2CCOCC2)c(S(=O)(=O)Nc2ccccc2Cl)c1	n	u	u	n	n	n
C=CCOC(=O)C1=C(C)NC(SCC)=C(C#N)C1c1ccc(Cl)cc1 (centres undefined)	n	u	n	u	n	n
O=C(Cc1cccs1)NC1C(=O)N2C(C(=O)[O-])=C(C[n+]3ccccc3)CSC12 (centres undefined)	u	n	u	u	16µM	n
CC1CCC(C(C)C)C(OP(=O)(c2ccc(N(C)C)cc2)C(O)c2cccnc2)C1 (centres undefined)	n	n	n	n	n	n
CCCCCC1(C)NC(=S)N(c2ccccc2)N1 (centres undefined)	40µM	n	n	u	u	n
Cc1ccc(N2C(S)=C(C#N)C(=O)NC23CCCCC3)cc1	20µM	n	u	n	u	n
CC(=O)NN1C(=O)/C(=C\c2ccc(Br)o2)SC1=S	56µM	n	n	n	25µM	n
Cc1cc(C)cc(Nc2cc(C(=O)NCc3ccccc3)c3ccccc3n2)c1	x	3.5µM[quencher]	u	x	n	x
SMILES	Sfp PPTase inh	Tau fluor counter	Tau fibril FP	KDM4E inh	Tau ThT inhib	FBPA coupling cs
O=C(/C=C/c1ccccc1Cl)c1cccnc1	31.6µM	n	n	n	u	n
CCOC(=O)c1c(-c2ccccc2)oc2ccc(O)cc12	39.8µM	x	x	x	x	n
S=C(NCc1ccc(Cl)cc1)Nc1ccc(Cl)cc1Cl	n	n	u	n	n	n
CCOC(=O)c1oc2ccccc2c1NC(=O)c1ccco1	n	x	x	x	x	x
CCOc1ccc2nc(N3CCCC(C(=O)Nc4ccc(Br)c(C)c4)C3)sc2c1 (centres undefined)	x	u	n	x	u	x
Cc1ccc(/C=c2\sc3nc(-c4ccco4)nn3c2=O)o1	25µM	n	u	u	18µM	n
COc1ccc(/C=C2\SC(=S)N(C(C(=O)O)c3ccccc3)C2=O)c(OC)c1 (centres undefined)	70.8µM	n	n	n	12.6µM	n
COc1ccccc1[C@H]1C(c2cccc(Cl)c2)=NN(c2ccccc2)[C@@H]1CO	n	20µM[quencher]	u	x	n	n
COc1ccc(-c2nc3cnc(Nc4cccc(OC)c4)nc3n(C[C@H]3CCCO3)c2=O)cc1	n	x	x	x	x	n
N#C/C(=C\c1ccc(-c2ccccc2[N+](=O)[O-])o1)C(N)=O	u	n	n	n	n	n
O=C(Cc1nc(-c2ccc(Br)s2)cs1)NCCN1CCOCC1	50µM	n	n	n	n	n
COc1cc2nc(Nc3ccc(C)c(Cl)c3)nc(N)c2cc1OC	44.7µM	x	x	x	x	n
C#CCCCO/N=C1/[C@H]2O[C@@H]2[C@@H](O)[C@H]2[C@H]1CCn1c(=O)n([C@@H](CC)c3ccccc3)c(=O)n12	n	n[11.6 µM]	n[11.6 µM]	x	n[11.5 µM]	n
Cc1noc(C)c1-c1ccc2ncnc(NCc3ccco3)c2c1	n	x	x	x	x	n
C=CCN1C(=O)/C(=C2\SC(N3CCOCC3)=NC2=O)c2cc(Br)ccc21	n	n	n	n	15.8µM	n
Cc1ccc(S(=O)(=O)C(C#N)c2nc3ccccc3nc2N2CCCC2)cc1 (centres undefined)	u	n	n	u	u	-30
CC1=C(C(=O)Nc2ccccc2)C2(CCCCC2)C(C(N)=O)C(=S)N1 (centres undefined)	n	n	n	n	n	n
CO[C@H]1COC(=O)C/C=C\[C@H](C)[C@@H](OC)COC(=O)[C@@H](C)NC(=O)C/C=C\[C@@H]1C	n	n[11.6 µM]	n[11.6 µM]	x	n[11.5 µM]	n
COCC#Cc1ccc(C2C(C)CCC3C(=O)N4C(CCC(C)C4c4ccc(C#CCOC)cc4)C(=O)N32)cc1 (centres undefined)	n	n[11.6 µM]	n[11.6 µM]	x	n[11.5 µM]	n
COc1ccc2nc(-c3ccccc3)[nH]c2c1	n	n	n	u	n	-32.4
CCOC(=O)c1c2c([nH]c(=S)c1C#N)CCCC2	40µM	n	n	n	u	n
Cc1ccn2cc(CC(=O)O)nc2c1	56.2µM	n	n	u	n	n
CSc1nncc(/C(C)=N\Nc2ccccc2)n1	n	n	n	n	2.8µM	n
O=C(/C=C\c1ccco1)NC(=S)Nc1ccccc1O	u	u	n	n	20µM	n
COC(=O)C1=C(CSc2nc3c(cc2C#N)CN(C)CC3)OC(N)=C(C#N)C1c1ccc(F)cc1 (centres undefined)	u	u	u	u	25µM	n
CCc1ccc(NCc2cc3ccc(OC)cc3n(CC(=O)Nc3ccccc3OC)c2=O)cc1	x	u	u	x	n	x
